Reference: PubChem BioAssay (NCI)
About 83,000 compounds went through this panel and 20% of them were active in at least one assay; those are over-represented in the sample as a whole.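 Results are percent growth after 48 hours of single-concentration exposure. 100 means growth as in untreated cells, lower positive values show inhibition; negative values down to -100 show cell death.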 A number with no mark means an inactive call. Active and inactive are the calls of the source. How the source made its calls: active means growth percent below 10; inactive means the rest.

tested on: HL-60(TB) leukemia; assay: NCI-60 one-dose screen, 48 h (100 = growth as untreated, 0 = no growth, -100 = all killed); settings: 10 µM unless noted

SMILES | growth
N#Cc1nn(-c2cc(=O)[nH]c3ccc(Cl)cc23)c(N)c1C#N | 0.972% (active)
O=C(NCc1cn(Cc2cccc(Oc3ccccc3)c2)nn1)c1cccnc1Nc1ccccc1 | 32%
C/C(=N\Nc1cc(C)c2ccccc2n1)c1ccccn1 | -47.1% (active)
CC(=O)N(C)c1ccc(Nc2cc(C)[nH]c3ccc4ncnc4c23)cc1 | 21.3%
